This is a sample that favours compounds with a hit; in the whole collection about 3.4% have one here.
rRNA inh HTS: reduced GFP signal of wild-type E. coli, primary screen, bacterial rRNA inhibitor project, GFP/RFP fluorescence, OD600, single point; E. coli WT GFP vs humanized-ribosome RFP mutants, 24 h; active compounds read low; DMSO median 0, no signal -100; GFP signal change (wild-type ribosome), % (test concentration not listed); actives 1.6% (n = 350,000); AID 720706, 2013;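 active = significant combined selectivity score with lowered wild-type GFP, culture density cut under 30%, mutant RFP and density less affected; inactive = any of these conditions unmet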
PGC1a acetyl inh: inhibitors of PGC1a acetylation signal, primary screen, cell-based, U2OS, AlphaScreen, inhibitor mode; AID 651687, 2012; inhibition, % at 15.6 µM; AlphaScreen anti-acetyl-lysine; with virally co-expressed GCN5 acetyltransferase; actives 0.17% (n = 350,000);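 active = every replicate shows inhibition of at least 40%; inconclusive = mean inhibition at least 40% but some replicate below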
SIRT5 inh: SIRT5 desuccinylase inhibitors, primary screen, biochemical, fluorescence imaging, single point, set 5 | NAD-dependent protein deacylase sirtuin-5, mitochondrial (Homo sapiens), Q9NXA8 | inhibition, % at 15 µM | Purified SirT5, succinyl-peptide AMC, trypsin-coupled fluorescence | actives 1.1% (n = 330,000); in the data active = inhibition above about 15%; inconclusive = no clear call, values can overlap the other calls
Target sequence (Q9NXA8 whole entry, looked up): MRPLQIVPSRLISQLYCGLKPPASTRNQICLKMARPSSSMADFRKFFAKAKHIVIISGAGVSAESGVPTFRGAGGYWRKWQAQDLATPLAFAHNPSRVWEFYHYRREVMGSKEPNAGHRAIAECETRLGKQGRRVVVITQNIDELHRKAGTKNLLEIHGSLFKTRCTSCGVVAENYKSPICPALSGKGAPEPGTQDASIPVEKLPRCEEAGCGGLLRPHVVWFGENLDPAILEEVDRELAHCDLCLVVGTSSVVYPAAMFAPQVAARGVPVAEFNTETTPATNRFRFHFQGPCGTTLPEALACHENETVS
EWS-Fli block: EWS/Fli-driven NR0B1 reporter inhibitors, primary screen, A673 cells, NR0B1 luciferase, luminescence, MLPCN library; viability-normalised; inhibition, % at 12.6 µM; actives 0.67% (n = 350,000); AID 651661, 2012;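 active = mean inhibition of at least 50% after viability correction, with every replicate also passing that limit; inconclusive = mean reaches 50% but only one of two replicates passes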;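 also: firefly luciferase signal divided by Alamar Blue viability fluorescence both relative to DMSO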
LGR2 antag: inhibitors of bursicon-induced LGR2 CRE-luciferase signal, primary screen, cell-based, HEK293, CRE-luciferase reporter, bursicon stimulation | Drosophila bursicon receptor LGR2 (rickets) | bursicon-stimulated, 4 h | inhibition, % at 9.99 µM | actives 0.35% (n = 380,000);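 active = drop in luminescence signal, shown as inhibition above about 50% in the replicate tests, limit read from the data, passing the limit was not always enough; inconclusive = probably only some replicates passing the limit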;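 also: agonist challenge used bursicon conditioned medium at about half maximal strength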
PAX8 reporter: inhibitors of PAX8-driven TPO luciferase reporter, primary screen, RMG-I cells, single concentration. AID 652154, 2013. SteadyGlo, 24 h. actives 1.2% (n = 360,000). inhibition, % at 12.6 µM;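 active = mean replicate inhibition at least 60% with every replicate also reaching 60%; inconclusive = only one of the two criteria is met; inactive = mean below 60% and not all replicates reaching 60%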;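 also: luciferase light reporting Pax8 driven TPO promoter activity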
Hits are given with their value.

Screening CCOc1ccccc1N/C(=C(/C(Cl)=C(Cl)Cl)[N+](=O)[O-])n1cncn1 returned rRNA inh HTS -25, PGC1a acetyl inh inactive, SIRT5 inh inactive, EWS-Fli block inactive and LGR2 antag inactive.
CC(=O)c1cc(N2CCOCC2)ccc1[N+](=O)[O-] was read as rRNA inh HTS inactive, PGC1a acetyl inh inactive, SIRT5 inh 15, EWS-Fli block inactive, LGR2 antag inactive and PAX8 reporter inactive.
For COc1cccc(/C=N/NC(=O)c2[nH]nc3c2CCc2ccccc2-3)c1 the results were rRNA inh HTS -37, PGC1a acetyl inh inactive, SIRT5 inh inactive, EWS-Fli block inactive, LGR2 antag inactive and PAX8 reporter inactive.
Cc1cc(C)nc(SCC(=O)O)n1 was read as PGC1a acetyl inh inactive.
For O=C(CCC(=O)N1CCCc2ccccc21)N1CCN(S(=O)(=O)c2ccccc2)CC1 the results were PGC1a acetyl inh inactive.
Screening Cc1ccccc1C(=O)NCCCNC(=O)c1cnccn1 returned rRNA inh HTS inactive, SIRT5 inh inactive, EWS-Fli block inactive, LGR2 antag inactive and PAX8 reporter inactive.
For C[C@H]1CN([C@@H](C)CO)S(=O)(=O)c2ccc(C#Cc3ccncc3)cc2O[C@H]1CN(C)C(=O)C1CCCCC1 the results were rRNA inh HTS inactive, PGC1a acetyl inh inactive, SIRT5 inh inactive, EWS-Fli block inactive, LGR2 antag inactive and PAX8 reporter 76.
Screening OC[C@H]1[C@H](c2ccc(-c3ccccc3)cc2)[C@@H]2CN(CCC(F)(F)F)CCCCN12 returned rRNA inh HTS inactive, PGC1a acetyl inh inactive, SIRT5 inh 27, EWS-Fli block inactive, LGR2 antag inactive and PAX8 reporter inactive.
Screening CCCNC(=O)N1CC2(CN(Cc3ccc(OC)cc3)C2)c2c(n(C)c3cc(OC)ccc23)[C@@H]1CO returned rRNA inh HTS inactive, PGC1a acetyl inh inactive, EWS-Fli block inactive and LGR2 antag inactive.
For O=C(Nc1ccc(S(=O)(=O)N2CCOCC2)cc1)c1ccc([N+](=O)[O-])o1 the results were rRNA inh HTS -24, PGC1a acetyl inh inactive, SIRT5 inh inactive, EWS-Fli block inactive, LGR2 antag inactive and PAX8 reporter inactive.
For CN(C)CC(=O)N[C@@H]1CC[C@@H](CCNC(=O)C2CC2)O[C@@H]1CO the results were rRNA inh HTS inactive, PGC1a acetyl inh inactive, SIRT5 inh inactive, EWS-Fli block inactive and LGR2 antag inactive.
Cc1cccc(N/C=C/C(=O)c2cccs2)c1C was read as LGR2 antag 69.8.
Screening O=C(C[C@H]1CC[C@@H](NC(=O)c2ccncc2)[C@H](CO)O1)Nc1ccc(-c2ccccc2)cc1 returned rRNA inh HTS inactive, PGC1a acetyl inh inactive, SIRT5 inh inactive, EWS-Fli block inactive and LGR2 antag inactive.
For COc1ccc2c3c(n(C)c2c1)[C@H](CO)N(C(=O)Nc1ccc(F)cc1)CC31CCN(C(=O)CN2CCOCC2)CC1 the results were rRNA inh HTS inactive, SIRT5 inh inactive, EWS-Fli block inactive and LGR2 antag inactive.
`C[C@@H]1CCCCO[C@@H](CN(C)C)[C@H](C)CN([C@H](C)CO)C(=O)c2cc(N(C)C)ccc2O1` gave rRNA inh HTS inactive, PGC1a acetyl inh inactive, SIRT5 inh inactive, EWS-Fli block inactive, LGR2 antag inactive and PAX8 reporter inactive.
C[C@H](CO)N1C[C@H](C)[C@H](CN(C)C(=O)C2CC2)Oc2cc(-c3ccccc3)ccc2S1(=O)=O was read as rRNA inh HTS inactive, PGC1a acetyl inh inactive, EWS-Fli block inactive and LGR2 antag inactive.
